KB-V1 MDR tox – qHTS assay for MDR1-selective chemotherapeutics: Primary screen using the drug-selected MDR subline cells KB-V1. KB-V1 MDR cells viability, CellTiter-Glo, 72 h. Potency, µM (top dose mostly 46.1 µM), hits mostly cytotoxic. 3.4% of 400,000 active. AID 1347076, 2019; further: on the % scale 0 is the no-effect control and ±100 the full control effect; nearly all actives have a fitted effect of over 60% in size
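Readout: CellTiter-Glo luminescence, 10 min after addition. Cells: KB-V1 MDR subline, 72 h at 37 degrees C with compound. Analysis: corrected, normalized data fitted to concentration-effect curves.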
HepG2 viability – qHTS for Inhibitors of TGF-b: Cytotox Counterscreen; HepG2 CAGA-GFP viability, ATP luminescence, 18 h; AID 588856, 2011; Potency, µM (top dose mostly 46.1 µM), for the others: at the highest dose activity change, negative = cytotoxicity, usual class: cytotoxic; 0.76% of 410,000 active
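HepG2 CAGA-GFP cells (1000/well, DMEM with 1% FBS) received compound, then TGF-beta at 500 pg/mL final, and were incubated 18 hours at 37 degrees C. Viability was read by CellTiter-Glo luminescence. Media-only wells were set as complete cell-killing and DMSO as no toxicity.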
TGFb SMAD3 inh – qHTS for Inhibitors of TGF-b; HepG2 CAGA-GFP TGF-b/SMAD3 reporter, GFP fluorescence, 18 h; TGF-beta stimulated, 500 pg/mL final; Potency, µM (series often up to 46.1 µM), inactives show at the highest dose activity, negative = inhibition, most hits filed as inhibitors; 1.2% of 410,000 active; AID 588855, 2011; further: on the % scale 0 is the no-effect control and ±100 the full control effect; nearly all actives have a fitted effect of over 65% in size
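HEPG2 CAGA-GFP reporter cells (1000/well, DMEM with 1% FBS) received compounds, then recombinant TGF-beta at 500 pg/mL final for 18 hours at 37 degrees C. Per-cell GFP summed per well was normalised to unstimulated and stimulated DMSO controls before curve fitting.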
S2 tox – Viability Counterscreen for Primary qHTS for Inhibitors of ATXN expression; 0.49% of 400,000 active; AID 651635, 2014; S2 cells (HEK-293 line with an ATXN2-luciferase reporter) viability, CellTiter-Fluor protease fluorescence, 24 h; Potency, µM (doses to about 56.7 µM), hits mostly cytotoxic; further: nearly all actives have a fitted effect of over 40% in size
KB-3-1 cytotox – qHTS assay for MDR1-selective chemotherapeutics: Primary screen using the parental adenocarcinoma cell KB-3-1. Potency, µM (titrated, usually from 46.1 µM), most hits filed as cytotoxic. KB-3-1 viability, CellTiter-Glo ATP luminescence, 72 h. 1.4% of 400,000 active. AID 1347075, 2019; further: on the % scale 0 is the no-effect control and ±100 the full control effect; nearly all actives have a fitted effect of over 60% in size
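Multi-concentration cytotoxicity screen in KB-3-1 cells grown in DMEM lacking phenol red with 10% FBS. After 72 h at 37 °C with compound, ATP-dependent luminescence was recorded.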
ATXN2 expr inh – Primary qHTS for Inhibitors of ATXN expression; HEK-293 ATXN2-luciferase reporter, luminescence, 24 h; Potency, µM (highest dose often 57 µM), for the others: top-dose activity change, negative = inhibition, actives largely listed as inhibitors; 0.72% of 360,000 active; further: on the % scale 0 is the no-effect control and ±100 the full control effect; nearly all actives have a fitted effect of over 55% in size
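ATXN2-luciferase reporter cells (luciferase flanked by upstream and downstream ATXN2 gene portions) were treated 24 h at 37 °C with compounds at up to 57 uM. SteadyGlo luminescence gave expression; GF-AFC fluorescence gave viability.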
Starred values were filed as active, the others as inactive; i = inactive; ? = inconclusive; nt = not tested or not shown; [ ] = remark or other dose. Shown are actives, neighbours in structure and some others; about 5.9% of the full set was active somewhere. The call rests on the fitted dose curve; in most records, active means well fitted curve in the direction sought with a large enough effect; inconclusive means small, poorly fitted or top-dose-only effect, or another doubt; inactive means no such curve, though single readings can be large; an effect the other way counts as inactive or inconclusive. Potency means the concentration at half of the fitted maximal effect.

SMILES	KB-V1 MDR tox	HepG2 viability	TGFb SMAD3 inh	S2 tox	KB-3-1 cytotox	ATXN2 expr inh
CNCc1c(OCc2ccccc2F)ccc2ccccc12	11.6µM*	-40.8%	?	i	i	?
CCN(Cc1ccncc1)C(=S)Nc1ccc(Cl)cc1	?	-6.5%	-10.9%	i	i	-4.1%
O=C(O)C(=O)Nc1cccc(-c2nn[nH]n2)c1	nt	nt	nt	i	nt	1.3%
C#CC[N+]1(CC#Cc2ccccc2)CCCCC1	i	-8.1%	?	?	i	4.7%
COc1cc(C2c3cc4c(cc3OC(NNC(N)=S)C2C)OCO4)cc(OC)c1OC (stereo not given)	?	-22.7%	?	?	1.03µM*	3.6%
COC(=O)c1ccc2c(C(=Nc3ccc(N(C)C(=O)CN4CCN(C)CC4)cc3)c3ccccc3)c(O)[nH]c2c1	nt	nt	nt	nt	nt	24.3µM*
COc1cc(OC)c(/C=C/c2ccccn2)c(OC)c1	i	-11.8%	-10.5%	nt	5.17µM*	nt
OC(C#Cc1ccccn1)c1cccs1 (stereo not given)	?	10µM*	15.8µM*	?	?	?
Cc1cc2c(cc1C)N[C@]1(C[C@H]3CCCC(=O)N4CC[C@@H](C1)[C@@H]34)C(=NCc1ccccc1)N2	i	-14.7%	-20.7%	nt	i	nt
CC1(Cc2ccccc2OC(F)(F)F)C(=O)Nc2c(Cl)ccc(Cl)c21 (stereo not given)	i	-94.0%	14.1µM*	?	i	0.0%
O=C(NCC1CCCO1)c1cccc2c1C(=O)c1ccc(N3CCC(Cc4ccccc4)CC3)cc1S2(=O)=O (stereo not given)	23.1µM*	1.6%	?	?	?	?
Cn1nc(C(=O)Nc2nc(-c3ccccn3)cs2)c2ccccc2c1=O	1.3µM*	-22.7%	-5.0%	i	i	-29.5%
COc1c(C)cc(S(=O)(=O)Nc2cccc(-c3ccc(N4CCOCC4)nn3)c2)c(C)c1C	i	-27.3%	-32.7%	?	20.6µM*	?
Cc1ccnc(NC(=S)N2CCN(c3cccc([N+](=O)[O-])c3)CC2)c1	i	nt	nt	nt	i	nt
CCCNC(=O)C1(C)CCCN(Cc2cc(-c3ccccc3)nn2C)C1 (stereo not given)	?	-31.2%	-16.2%	i	?	0.0%
CC(NC(=S)NCc1ccc(F)cc1)C12CC3CC(CC(C3)C1)C2 (stereo not given)	?	-10.9%	?	i	i	14.1µM*
O=C1c2ccccc2C(=O)C1c1cc2ccccc2cn1	i	6.5%	2.9%	nt	i	nt
CC(C)N1CCc2c(sc(NC(=O)c3ccc(S(=O)(=O)N4CCOCC4)cc3)c2C(N)=O)C1	i	-21.0%	-2.7%	?	i	-37.1%
COc1ccc(NC(=S)NC(=O)/C=C/c2ccco2)cc1	?	-27.0%	-28.6%	?	i	23.1%
CC(C)(C)OC(=O)NCCCCCc1cn(CC(=O)NCCCCCCCCCCC(=O)N2CCN(C(=O)OC(C)(C)C)CC2)nn1	i	-12.3%	-4.8%	i	i	12.7%
CCc1cc(-c2nnn(CCC3COCCO3)c2CC)ccc1-c1cn(CCc2c[nH]c3ccccc23)nn1 (stereo not given)	i	-41.5%	-21.1%	i	i	-66.8%
COc1cccc(/C=N/NC(=O)CSc2nnc(C)n2-c2ccccc2)c1O	i	-28.0%	-7.9%	?	?	?
Fc1cc(Br)ccc1Nc1c2c(nc3nc(-c4cccs4)nn13)CCCC2	i	-49.3%	10µM*	i	?	7.4%
COC(=O)C(NC(=O)c1ccco1)(Nc1cc(C)ccn1)C(F)(F)F (stereo not given)	i	3.16µM*	14.4%	i	i	3.1%
CCn1c(=O)sc2cc(NS(=O)(=O)c3ccc(F)c(C)c3)ccc21	nt	-28.5%	?	nt	nt	nt

High-throughput results from PubChem BioAssay.
